Source: PubChem
Hits are enriched below; roughly 0.71% of the tested compounds scored in any of these assays.
Eya2 inh = qHTS Assay for Inhibitors of the Phosphatase Activity of Eya2. recombinant Eya2, OMFP fluorescence dephosphorylation (OMFP is methylfluorescein phosphate). Potency, µM (highest dose often 76.9 µM), actives largely listed as inhibitors. hit rate 0.006% among 330,000. AID 488837, 2010; active means well fitted curve in the direction sought with a large enough effect; inconclusive means small, poorly fitted or top-dose-only effect, or another doubt; inactive means no such curve, though single readings can be large; an effect the other way counts as inactive or inconclusive
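Eya2 protein (added as 0.2 uM solution) was preincubated with compound for 10 min at ambient temperature in 50 mM HEPES pH 7.5, 50 mM NaCl, 5 uM MgCl2, 0.05% BSA, 1 mM DTT. OMFP (added at 50 uM) then reacted 10 min; fluorescence read at 485/525 nm.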
GALK inhibitor = qHTS Assay for Inhibitors of Human Galactokinase (GALK); Potency, µM (highest dose often 57.5 µM), most hits filed as inhibitors; Purified GALK, Kinase-Glo residual ATP luminescence; P51570; hit rate 0.007% among 270,000; active means well fitted curve in the direction sought with a large enough effect; inconclusive means small, poorly fitted or top-dose-only effect, or another doubt; inactive means no such curve, though single readings can be large; an effect the other way counts as inactive or inconclusive
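Luminescence from leftover ATP (Ultra-Glo luciferase/luciferin) served as read-out after a 1 h room-temperature reaction of 5 nM GALK with 35 uM ATP and 100 uM galactose.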
PI4K2A block = qHTS for small molecular inhibitors of PI4K2A | AID 1346378, 2018 | activity change, negative = inhibition, % at 76.9 µM | hit rate 0.13% among 420,000 | Phosphatidylinositol 4-kinase type 2-alpha (Homo sapiens), Q9BTU6 | purified PI4K2A, ADP-Glo luminescence, 1 h; stronger effect = lower value; in the data active means activity change below about -50%; inconclusive means mostly about -30% to -49%
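ADP-Glo luminescence measured ADP generated by PI4K2A enzyme (4 ug/mL before mixing) with 1.2 mM PI substrate (pre-mix) and 300 microM ATP (pre-mix). Tris pH7.5 buffer with MgCl2, Triton X-100; 1 h reaction at ambient temperature.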
Coupling enz = qHTS Assay for Inhibitors of Fructose-1,6-bisphosphate Aldolase from Giardia Lamblia: Coupling assay counterscreen. coupling enzyme system counterscreen, AmpLite Red fluorescence. activity change, negative = inhibition, % at 58.2 µM, hits read low. hit rate 0.67% among 290,000; in the data active means activity change below about -30%
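First, compound is pin-transferred into glyceraldehyde-3-phosphate coupling-enzyme reagent at 57.5 uM final and held 10 min at RT. Next, substrate, coupling system and AmpLite Red are added. After 20 min RT, fluorescence (525/598 nm) is read.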
USP2a block = qHTS Assay for Inhibitors of Ubiquitin-specific Protease USP2a Using CHOP2 as the Reporter. AID 463254, 2010. hit rate 0.01% among 330,000. Potency, µM (highest dose often 38.3 µM), hits mostly inhibitors. USP2 core, Ub-CHOP2 coupled fluorogenic reporter, 485/531; active means well fitted curve in the direction sought with a large enough effect; inconclusive means small, poorly fitted or top-dose-only effect, or another doubt; inactive means no such curve, though single readings can be large; an effect the other way counts as inactive or inconclusive
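Deubiquitinase activity read as fluorescence (485/531 nm) after Ub-CHOP2 cleavage activates the enterokinase reporter on its substrate; USP2 core 10nM, Ub-CHOP2 and substrate 25nM each, 30min compound preincubation then 60min RT; data normalized to NEM, curves fitted.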
USP1-UAF1 inh = Inhibitors of USP1/UAF1: Primary Screen; Ubiquitin carboxyl-terminal hydrolase 1 (Homo sapiens), O94782; recombinant USP1/UAF1, Ub-Rhodamine cleavage fluorescence; Potency, µM (top dose mostly 57.1 µM), usual class: inhibitors; hit rate 0.23% among 390,000; AID 743255, 2014; active means well fitted curve in the direction sought with a large enough effect; inconclusive means small, poorly fitted or top-dose-only effect, or another doubt; inactive means no such curve, though single readings can be large; an effect the other way counts as inactive or inconclusive; further: nearly all actives have a fitted effect of over 60% in size
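Step one: compound is pinned into 1nM USP1/UAF1 in HEPES pH 7.8 buffer with TCEP. Step two: 15 min room-temperature incubation. Step three: Ub-Rho (150nM final) starts cleavage, tracked by fluorescence over six one-minute reads.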
Casp1 catalase = Concentration-Response Counterscreen for Redox Active Inhibitors of Caspase-1: Catalase; shares compounds with Coupling enz; caspase-1 Ac-WEHD-AFC fluorescence rate, catalase buffer; Potency, µM (highest dose often 57.5 µM), usual class: inhibitors; 30 tested, under 10 active
Casp1 confirm = Confirmation Concentration-Response Assay for Allosteric/Competitive Inhibitors of Caspase-1 | AID 896, 2007 | hit rate 20% among 60 | Potency, µM (titrated, usually from 57.5 µM), hits mostly inhibitors | shares compounds with Coupling enz | purified caspase-1, fluorogenic substrate cleavage
Casp7 confirm = Confirmation Concentration-Response Assay for Allosteric/Competitive Inhibitors of Caspase-7. 60 tested, under 10 active. recombinant caspase-7, fluorogenic substrate cleavage. AID 897, 2007. shares compounds with Coupling enz. Potency, µM (doses to about 57.5 µM), most hits filed as inhibitors; active means well fitted inhibition curve with a large enough effect in the main read-out, with a control signal flat, not every such curve was filed as active; inconclusive means small, poorly fitted or top-dose-only effect, or a change in a side signal; inactive means no such curve, though single readings can be large or run the other way
Casp7 cysteine = Concentration-Response Counterscreen for Redox Active Inhibitors of Caspase-7: Cysteine; shares compounds with Coupling enz; caspase-7 enzyme with cysteine, fluorogenic substrate, redox counterscreen; Potency, µM (doses to about 57.5 µM), hits mostly inhibitors; 60 tested, under 10 active; AID 908, 2007
Casp7 catalase = Concentration-Response Counterscreen for Redox Active Inhibitors of Caspase-7: Catalase; shares compounds with Coupling enz; Caspase-7 Ac-DEVD-AFC fluorescence rate, catalase buffer; Potency, µM (titrated, usually from 57.5 µM), actives largely listed as inhibitors; 30 tested, under 10 active
Casp1 cysteine = Concentration-Response Counterscreen for Redox Active Inhibitors of Caspase-1: Cysteine; recombinant caspase-1, fluorogenic substrate, cysteine buffer; 60 tested, under 10 active; Potency, µM (highest dose often 57.5 µM), usual class: inhibitors; shares compounds with Coupling enz
Of the large screens only hits and unclear results are named; the others gave an inactive call (follow-up assays come after a bar, where shown). Unless noted, the call rests on the fitted dose curve; in most records, active means well fitted inhibition curve with a large enough effect in the main read-out, with a control signal flat; inconclusive means small, poorly fitted or top-dose-only effect, or a change in a side signal; inactive means no such curve, though single readings can be large or run the other way.

COc1cccc(-c2ccc3ncnc(NCc4cccc(F)c4)c3c2)c1	none (no result: GALK inhibitor, PI4K2A block, Coupling enz, USP1-UAF1 inh)
O=C(CNC1CCCCCC1)Nc1ccccc1N1CCCCC1	none (no result: GALK inhibitor)
[C-]1=CC=CC1.[C-]1=CC=CC1.[Cl-].[Cl-].[Ti+4]	none (no result: Eya2 inh, GALK inhibitor, PI4K2A block, Coupling enz, USP2a block, USP1-UAF1 inh) | Casp1 confirm inconclusive | Casp7 confirm inactive | Casp7 cysteine inactive | Casp1 cysteine inactive
CCc1ccc(CNc2ccc(O)cc2)cc1	PI4K2A block inconclusive, Coupling enz -58, USP1-UAF1 inh 28µM | Casp1 confirm inactive | Casp7 confirm inactive | Casp7 cysteine inactive | Casp1 cysteine inactive
Cc1ccc(N2C(=O)[C@@H]3[C@H](C2=O)C2c4ccccc4C=CN2[C@@H]3C(=O)c2ccco2)cc1 (some centres undefined)	Coupling enz -41, USP1-UAF1 inh 16µM | Casp1 confirm 25µM | Casp7 confirm inactive | Casp7 cysteine inactive | Casp1 cysteine inconclusive
CCOCCSc1c(C)cnc2c1c(=O)n(C)c(=O)n2C	none (no result: Eya2 inh, GALK inhibitor, Coupling enz, USP2a block)
Cc1ccc(C2CC(c3ccco3)n3ncnc3N2)cc1 (centres undefined)	none
Cc1ccc(N2C(=O)[C@@H]3[C@H](C2=O)C2c4ccccc4C=CN2[C@@H]3C(=O)c2ccco2)c(C)c1 (some centres undefined)	PI4K2A block inconclusive, Coupling enz -42, USP1-UAF1 inh 4µM | Casp1 catalase 32µM | Casp1 confirm 25µM | Casp7 confirm inconclusive | Casp7 cysteine inactive | Casp7 catalase inactive | Casp1 cysteine inactive
